Screening data as filed in PubChem BioAssay.
Only some compounds are listed: those with a hit (about 2.5% of all), similar ones and a draw of the others.
Casp7 inh = blocks human caspase-7 allosterically or competitively | P55210 | recombinant caspase-7, Ac-DEVD-AFC fluorescence rate | Potency, µM (top dose mostly 57.5 µM), inactives show at the top dose activity change, negative = inhibition, actives largely listed as inhibitors | hit rate 0.02% among 75,000 | AID 889; active means well fitted inhibition curve with a large enough effect in the main read-out, with a control signal flat, not every such curve was filed as active; inconclusive means small, poorly fitted or top-dose-only effect, or a change in a side signal; further: % of control where 0% means no effect
Target sequence (P55210 24-198 limits assumed): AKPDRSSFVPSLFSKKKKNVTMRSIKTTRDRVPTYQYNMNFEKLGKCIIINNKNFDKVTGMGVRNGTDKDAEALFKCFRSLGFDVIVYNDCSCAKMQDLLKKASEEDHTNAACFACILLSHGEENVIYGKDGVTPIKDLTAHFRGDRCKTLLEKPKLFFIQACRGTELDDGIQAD
Target sequence (P55210 207-303 limits assumed): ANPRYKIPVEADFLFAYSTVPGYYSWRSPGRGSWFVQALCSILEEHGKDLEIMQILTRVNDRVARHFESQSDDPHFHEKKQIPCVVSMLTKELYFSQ
FLuc inh = firefly luciferase inhibition; P08659; purified firefly luciferase, luminescence, 8 min; Potency, µM (top dose mostly 57.1 µM), for the others: at the highest dose activity change, negative = inhibition, actives largely listed as inhibitors; hit rate 2.2% among 72,000; AID 411; further: on the % scale 0 is the no-effect control and ±100 the full control effect; nearly all actives have a fitted effect of over 40% in size
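Luminescence read-out after 8 min at room temperature; enzyme reaction used luciferin plus 10 uM ATP (linear range) in imidazole buffer pH 7.2 with KCl, MgCl2, Tween 20 and BSA. Each sample was run as a titration.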
Casp1 inh = blocks human caspase-1 allosterically or competitively. Caspase-1 enzyme, Ac-WEHD-AFC fluorogenic rate. Potency, µM (series often up to 57.5 µM), inactives show at the highest dose activity change, negative = inhibition, most hits filed as inhibitors. hit rate 0.03% among 75,000. AID 900;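 further: plate controls were vehicle for no effect and no substrate for full effect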
Target sequence (P29466 120-297 limits assumed): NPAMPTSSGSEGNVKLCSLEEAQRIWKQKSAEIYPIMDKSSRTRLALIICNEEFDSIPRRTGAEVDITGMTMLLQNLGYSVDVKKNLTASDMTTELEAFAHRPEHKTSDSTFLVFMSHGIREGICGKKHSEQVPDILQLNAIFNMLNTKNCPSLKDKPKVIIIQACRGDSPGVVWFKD
Target sequence (P29466 317-404 limits assumed): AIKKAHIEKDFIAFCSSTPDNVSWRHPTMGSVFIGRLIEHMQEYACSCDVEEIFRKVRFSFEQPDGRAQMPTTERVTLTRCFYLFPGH
IkB signaling = IkB pathway inhibition in ABC-DLBCL cells. hit rate 0.04% among 110,000. ABC-DLBCL IkBa-CBG/CBR dual luciferase ratio, 4 h; response scale: scaled: untreated 0%, proteasome inhibitor 100%. AID 445. Potency, µM (highest dose often 57.1 µM), for inactives: at the top dose IkBa stabilization activation; active means well fitted curve in the direction sought with a large enough effect in the signal ratio, not every such curve was filed as active; inconclusive means small, poorly fitted or top-dose-only effect, or a change in a side signal; the % refers to the signal ratio;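 further: the direction sought is a rising ratio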
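Luminescence ratio of IκBα-fused green versus native red beetle luciferase in OCI-Ly3 cells, 4 h post-doxycycline with compound; red signal alone, scaled from basal (0%) to zero light (-100%), flagged nonspecific or cytotoxic effects.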
p53ts 39C tox = kills p53ts cells at the nonpermissive temperature | H1299-p53A138V viability at 39C, ATP luminescence, 24 h | Potency, µM (top dose mostly 46.1 µM), for inactives: top-dose activity change, negative = cell killing, actives largely listed as cytotoxic | hit rate 1.5% among 130,000; further: on the % scale 0 is the no-effect control and ±100 the full control effect; nearly all actives have a fitted effect of over 55% in size
p53ts 32C kill = kills p53ts cells at the permissive temperature. H1299-p53A138V at 32C, ATP luminescence viability, 24 h. Potency, µM (doses to about 46.1 µM), for the others: at the top dose activity change, negative = cytotoxicity, hits mostly cytotoxic. hit rate 0.93% among 130,000. AID 924;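 further: 0% = DMSO and -100% = full killing by reference compound; nearly all actives have a fitted effect of over 55% in size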
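H1299-p53 A138V cells (temperature-sensitive p53) exposed 24 h to up to 46 uM compound at 32C, where p53 is wild-type in conformation. Viability read as ATP luminescence and normalised to DMSO and 100 uM tamoxifen. AC50 fitted with the Hill equation.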
* = called active by the depositor; u = inconclusive; x = no result shown; ! = not active in a repeat; [ ] = another dose, or the depositor's remark. Unless noted, the call rests on the fitted dose curve; in most records, active means well fitted curve in the direction sought with a large enough effect; inconclusive means small, poorly fitted or top-dose-only effect, or another doubt; inactive means no such curve, though single readings can be large; an effect the other way counts as inactive or inconclusive. Potency means the concentration at half of the fitted maximal effect.

SMILES	Casp7 inh	FLuc inh	Casp1 inh	IkB signaling	p53ts 39C tox	p53ts 32C kill
CCCOC(=O)C1C2C=CC3(CN(c4cccc(Cl)c4)C(=O)C13)O2 (configuration not stated)	0.4%	1.2%	-1.4%	-4.3%	-3.8%	-5.1%
CN1CCN(c2nc(NCCOC34CC5CC(CC(C5)C3)C4)nc(OCC(F)(F)F)n2)CC1	-0.8%	1.1%	-0.3%	-0.5%	-0.9%	-6.0%
Cn1c(Cl)nc2ccccc21	1.3%	1.7%	0.8%	1.4%	3.1%	-3.7%
O=c1ccsn1Cc1ccccc1	-1.0%	20µM*	-1.1%	0.5%	9.4%	-2.4%
COc1cc2c(C)c3c4c(cc(OC)c(OC)c4c2cc1OC)CCN3C	-14.5%	x	-10.3%	x	-4.3%	-4.8%
COc1ccc(C(=O)CN2C(=O)c3ccccc3C2=O)c(OC)c1C	-0.5%	-1.3%	-2.0%	-1.8%	11.9%	10.0%
COC(=O)c1ccc(CSc2nnc3ccccn23)o1	-0.6%	-0.7%	0.8%	1.7%	1.9%	3.0%
CCOC(=O)NC(=O)CSc1nc(C)cc(C)c1C#N	u	-28.7%	x	-2.4%	6.31µM*	5.01µM*
CC(C)c1c(O)ccc2c1CCC1[C@@](C)(CO)CCC[C@@]21C (some centres not stated)	-0.5%	x	2.3%	x	6.0%	8.9%
COc1cc(Nc2nc3c(S(=O)(=O)c4ccccc4)nnn3c3ccc(Cl)cc23)cc(OC)c1	x	x	x	0.7%	-2.6%	11.2%
O=C(c1ccccc1)c1ccc(OCC(O)CNC2CCCc3ccccc32)cc1 (configuration not stated)	x	x	x	x	-16.6%	x
COc1ccc(OCC(=O)Nc2ccc(C)cc2)cc1	2.6%	-7.2%	-2.6%	-2.4%	-0.8%	-3.6%
O=C(Nc1ccc2oc(-c3cc(Br)ccc3Cl)nc2c1)c1ccc2ccccc2c1	x	x	x	5.2%	12.6µM*	u
COc1ccc(/C=C/C(=O)c2ccc(C)s2)cc1	u	x	x	x	21.2%	31.6µM*
COC(=O)c1cc(=O)nc2sc3ccccc3n12	-0.8%	6.0%	0.4%	-3.1%	-0.7%	0.4%
CCC1SC(=NC(=O)c2ccc(Cl)c(Cl)c2)NC1=O (configuration not stated)	1.3%	u	-2.8%	u	7.94µM*	7.94µM*
CCN(CC)CCn1c(-c2ccccc2)nc2c(NC3CCCCC3)nc(C)nc21	-1.4%	x	-0.6%	x	-1.9%	-2.1%
CCC(C)Sc1nc2c(cnn2-c2ccc(C)c(C)c2)c(=O)[nH]1 (configuration not stated)	-8.8%	1.3%	-3.5%	-3.3%	-4.7%	4.8%
Cc1ccc(CNC(=O)c2nc(SCc3ccccc3C)ncc2Cl)cc1	x	x	x	u	-8.4%	-2.8%
Clc1ccccc1C(c1ccccc1)(c1ccccc1)n1ccnc1	-4.6%	4.8%[25.5 µM]	-2.2%	2.8%[25.6 µM]	25.1µM*!	35.0%[20.6 µM]
CCc1ccc(Oc2cc(C)nc(N)n2)cc1	x	x	x	x	3.3%	9.6%
COc1ccc(CNC(=O)c2nc(S(=O)(=O)Cc3ccccc3)ncc2Cl)cc1	x	x	x	u	5.01µM*	20µM*
CC(=O)c1nnn(-c2nc(N3CCCC3)nc(N(c3ccccc3)c3ccccc3)n2)c1C	-1.0%	0.6%	0.3%	1.1%	8.6%	2.8%
CC(C)C(c1nnnn1Cc1ccccc1)N(Cc1ccco1)Cc1cccs1 (configuration not stated)	-2.3%	-3.8%	-4.8%	u	u	10.4%
Clc1ccc(-c2nnc(-c3ccccc3)o2)c(Cl)c1	-5.3%	2µM*	-0.5%	u	10µM*	7.94µM*
SMILES	Casp7 inh	FLuc inh	Casp1 inh	IkB signaling	p53ts 39C tox	p53ts 32C kill
Cc1nc2ccc(NC(=O)Cc3cccs3)cc2s1	-3.2%	25.1µM*	0.6%	2.6%	10µM*	15.8µM*
N#CC1=C(N)SC(C(=O)c2ccccc2)C1c1cccs1 (configuration not stated)	x	x	x	x	10.3%	2.9%
Cc1ccc(C(=O)Nc2cccc(C(=O)O)c2)cc1S(=O)(=O)N1CCCC1	x	x	x	3.6%	6.31µM*	12.6µM*
Cc1ccc(C(=O)Nc2ccccc2C(=O)O)cc1S(=O)(=O)N1CCCCCC1	x	x	x	u	3.98µM*	7.94µM*
Cc1c(NC(=O)c2ccccc2)c(=O)n(-c2ccccc2)n1C	x	x	x	x	35.1%	3.8%
Cc1ccccc1NC(=O)Cn1c(=O)n(Cc2ccccc2)c(=O)c2sc3ccccc3c21	x	x	x	-2.1%	u	1.9%
O=C(CC(SCCO)c1ccc(F)cc1)c1ccco1 (configuration not stated)	0.3%	-3.2%	0.4%	u	-9.7%	-4.6%
CCOc1ccc(OCc2cccc(C(=O)N3CCOCC3)c2)cc1	0.2%	5.01µM*	-2.6%	u	12.6µM*	10µM*
CCOc1ccc2nc(N3CCC(C(=O)N4CCN(C5CCCCC5)CC4)CC3)sc2c1	-2.0%	15.8µM*	-2.4%	9.3%	-29.3%	-25.1%
COc1ccc(O)c(-c2cc(-c3cccs3)[nH]n2)c1	5.1%	15.8µM*	-3.0%	10.5%	-28.9%	-10.8%
COc1ccc(CN2C3CCCC2CC(NC(=O)Nc2ccccc2)C3)cc1 (configuration not stated)	x	x	x	x	7.9%	-20.4%
C=CCn1c(SCCC#N)nnc1-c1ccncc1	-0.7%	2.6%	4.1%	0.7%	-15.7%	9.5%
Fc1ccc(-c2nnc(-c3ccc(Cl)cc3Cl)o2)cc1	2.2%	1.26µM*	-3.8%	u	12.6µM*	5.01µM*
Cc1cccc(C(=O)NCCN2CCN(c3ccccc3)CC2)c1	0.0%	1.8%	-0.9%	-0.2%	-0.2%	-3.7%
N/C(=N\O)c1cn([C@@H]2O[C@@H](CO)[C@H](O)[C@@H]2O)c2ncnc(NO)c12	0.0%[11.5 µM]	3.8%[11.4 µM]	1.0%[11.5 µM]	8.0%[11.4 µM]	1µM*	2µM*
Cc1ccc(-n2sc3ccccc3c2=O)cc1S(=O)(=O)N1CCCCC1	-14.3%	15.8µM*	-0.9%	3.0%	-1.9%	-22.6%
Cc1cc(C)nc(NS(=O)(=O)c2ccc(NC(=O)COc3ccc(C(C)(C)C)cc3)cc2)n1	x	x	x	u	-23.7%	-9.5%
CSc1oc(-c2ccc(F)cc2)nc1S(=O)(=O)c1ccc(Br)cc1	x	x	x	u	u	-2.3%
COc1cc(/C=N/O)ccc1OCc1ccc(C(=O)O)cc1	x	0.316µM*	x	x	8.91µM*	8.91µM*
CCCN1Cc2cccc(C(=O)Nc3ccc(CN4CCCC4)cc3)c2C1=O	0.5%	20µM*	0.4%	-3.1%	-4.7%	-21.7%
COc1ccc(-c2cc(C(F)(F)F)nc(S(=O)(=O)CCC(=O)N3CCOCC3)n2)cc1	0.2%	-0.7%	-7.7%	-2.6%	u	5.01µM*
O=S(=O)(Nc1cccc(-c2ccc(N3CCCCC3)nn2)c1)c1ccc(Cl)s1	x	x	x	u	5.01µM*	10µM*
Cc1ccc(OCC(=O)Nc2cccc(O)c2)cc1C	-0.1%	15.8µM*	-0.7%	u	-28.2%	-15.2%
